HCV inhibitor – HCV inhibition; Huh7.5.1 HCVcc-Cre infection, luciferase reporter, 44 h; actives 3.4% (n = 340,000); Potency, µM (doses to about 41.8 µM), for the others: top-dose activity change, negative = inhibition, actives largely listed as inhibitors; AID 651820; active = well fitted inhibition curve with a large enough effect; inconclusive = small, poorly fitted or top-dose-only effect, or another doubt; inactive = no such curve, though single readings can be large or run the other way; note: potency is the fitted concentration of half-maximal effect
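Whole-lifecycle infectious HCVcc-Cre system; cells 1,000/well, compound then virus (~0.5 moi) added 4 h after plating, 44 h culture. Luciferase read 15 sec following 15 min substrate incubation, room temp.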
Lassa entry inh – blocks Lassa virus binding to or entry into cells; Lassa virus pseudotype entry inhibition, cell reporter; Potency, µM (top dose mostly 37.9 µM), inactives show at the top dose activity change, negative = inhibition, usual class: inhibitors; actives 1.2% (n = 300,000); AID 540256; calls by dose curve; tested in HEK293 cells; note: potency is the fitted concentration of half-maximal effect; nearly all actives have a fitted effect of over 50% in size
FMDV antiviral – blocks foot and mouth disease virus; FMDV antiviral cell-based qHTS; Potency, µM (highest dose often 57.9 µM), for the others: at the top dose activity change, negative = inhibition, hits mostly inhibitors; actives 1.2% (n = 410,000); AID 1159524; calls by dose curve; tested in HEK293T cells; note: read-out not given here; potency is the fitted concentration of half-maximal effect; nearly all actives have a fitted effect of over 45% in size
HCMV antiviral – blocks human cytomegalovirus replication; HFF cells, HCMV-luciferase reporter, 72 h; hits give low values; activity change, negative = inhibition, % at 57.5 µM; actives 4.5% (n = 410,000); AID 1259415; in the data active = activity change below about -60%; inconclusive = no clear call, values can overlap the other calls; inactive = above about -39%
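Luciferase read-out from HCMV-luciferase-infected HFFs (MOI 1 PFU/cell) 72 h post infection at 37C; compounds added after 16 h cell attachment; activity normalized between buffer-only basal and Salinomycin (10uM) inhibitor controls.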
Marburg entry inh – blocks Marburg virus binding to or entry into cells; Potency, µM (series often up to 37.8 µM), for the others: at the top dose activity change, negative = inhibition, usual class: inhibitors; Marburg virus pseudotyped entry inhibition, cell reporter; actives 1.8% (n = 300,000); calls by dose curve; tested in HEK293 cells; note: potency is the fitted concentration of half-maximal effect
Numbers without * were called inactive; [ ] = remark or other dose. Hits are enriched below; roughly 7.9% of the tested compounds scored in any of these assays. % is set by controls: 0 for no effect and ±100 for the full control effect.

CCCC(=O)NCCCCNC(=O)CCC was read as HCV inhibitor 5.5%, Lassa entry inh -1.6%, FMDV antiviral 2.9%, HCMV antiviral -0.4 and Marburg entry inh 13.4%.
`O=C(NC1CC(=O)N(c2cccc(F)c2)C1)c1ccc2c(c1)OCO2` (stereo not drawn) gave Lassa entry inh 10.8%[46.1 µM], FMDV antiviral -10.5% and HCMV antiviral 42.5.
Screening Fc1cccc(-c2nc(-c3ccncc3)no2)c1 returned Lassa entry inh 18.5%[46.1 µM], FMDV antiviral 39.4% and HCMV antiviral 31.1.
For COc1cccc2c1OC[C@@H](CO)[C@H]2N(C)C(=O)Nc1ccc(Cl)cc1Cl the results were HCV inhibitor inconclusive, Lassa entry inh -30.0%, FMDV antiviral -2.1%, HCMV antiviral -61.6* and Marburg entry inh -23.7%.
For Cc1cc(C)n2nc(C)c(-c3ccc(Cl)cc3)c2n1 the results were HCV inhibitor 11.2µM*, FMDV antiviral inconclusive and HCMV antiviral -17.5.
For Cc1ccccc1C(=O)Nc1ccc2c(c1)OCCO2 the results were HCV inhibitor -4.6%, FMDV antiviral -21.1% and HCMV antiviral -14.2.
CCOc1cc(/C=C2\C(=O)N(Cc3ccc(C)cc3)C(C)=C2C(=O)OC)ccc1O was read as HCV inhibitor -0.6%, Lassa entry inh inconclusive, FMDV antiviral 35.5µM*, HCMV antiviral 23.1 and Marburg entry inh 1.7%.
Screening Cn1c(=O)n(C)c2cc(N3CCCCC3)c(NC(=O)c3c(F)cccc3F)cc21 returned Lassa entry inh inconclusive, FMDV antiviral -22.4%, HCMV antiviral -0.6 and Marburg entry inh inconclusive.
Screening O=C(NCC1CCCO1)C1CCN(C2CCN(CCCC3CCCC3)CC2)CC1 (stereo not drawn) returned HCV inhibitor 10µM*, FMDV antiviral -20.8% and HCMV antiviral 4.7.
`CCOC(=O)c1c(NC(=O)c2ccccc2)sc2c1CCc1ccccc1-2` gave HCV inhibitor -22.0%, Lassa entry inh 13.5%, FMDV antiviral -17.6%, HCMV antiviral -20.8 and Marburg entry inh inconclusive.
For O=[N+]([O-])c1ccc(S(=O)(=O)Nc2ccc(-c3ccccc3)cc2)cc1 the results were FMDV antiviral 20.5% and HCMV antiviral -18.1.
`O=C(Nc1ccccc1)C1=C[C@@H](c2csc3ccccc23)C[C@@H](OCc2ccc(CO)cc2)O1` gave HCV inhibitor 0.316µM*, FMDV antiviral -9.8% and HCMV antiviral 13.4.
For COc1ccc(CC(NC(C)=O)C(=O)NC2CCN(C(=O)C3CCCCC3)CC2)cc1OC (stereo not drawn) the results were HCV inhibitor 5.4%, Lassa entry inh -4.9%[46.1 µM], FMDV antiviral -9.0%, HCMV antiviral -67.7* and Marburg entry inh 6.2%[46.1 µM].
For Cc1ccccc1-n1cnc2c(sc3nc(N4CCOCC4)c4c(c32)CCCC4)c1=O the results were HCV inhibitor 17.8µM*, Lassa entry inh inconclusive, FMDV antiviral -18.4%, HCMV antiviral -89.1* and Marburg entry inh inconclusive.
For CC(C)CNC(=S)N1CCC(C(=O)c2ccc3c(c2)OCCO3)CC1 the results were HCV inhibitor inconclusive, FMDV antiviral -13.5% and HCMV antiviral -63.3*.
`O=C(Nc1ccc(Nc2ccccc2)cc1)c1c(F)c(F)c(F)c(F)c1F` gave HCV inhibitor inconclusive, Lassa entry inh -10.2%, FMDV antiviral inconclusive, HCMV antiviral inconclusive and Marburg entry inh -1.1%.
Screening COc1ccccc1OCC(=O)N(Cc1ccco1)Cc1ccccc1F returned Lassa entry inh 0.5%[46.1 µM], FMDV antiviral -3.7%, HCMV antiviral 6.9 and Marburg entry inh -12.0%[46.1 µM].
For CCN(CC(=O)NCc1cccs1)C(=O)c1ccc(S(=O)(=O)Nc2ccccc2Cl)cc1 the results were HCV inhibitor 8.4%, FMDV antiviral -7.5% and HCMV antiviral -18.2.
For COc1cc(SC)ccc1C(=O)Nc1ccc(Br)cn1 the results were HCV inhibitor inconclusive, FMDV antiviral -93.2% and HCMV antiviral -83.2*.
For NC(=O)c1sc(-n2cnc3ccccc32)cc1OCc1ccccc1Br the results were Lassa entry inh 8.88µM*.
`COc1ccc(CCN2CCC(CNC(=O)c3cnn(-c4ccccc4)c3C3CCN(C(=O)OC(C)(C)C)CC3)CC2)cc1` gave Lassa entry inh inconclusive, FMDV antiviral -15.2% and HCMV antiviral inconclusive.
`CCn1c(=NC(=O)CS(=O)(=O)c2ccc(C)cc2)sc2cccc(OC)c21` gave HCV inhibitor inconclusive, Lassa entry inh inconclusive, FMDV antiviral inconclusive, HCMV antiviral -62.4* and Marburg entry inh inconclusive.
CCOc1ccc(/C=N/NC(=O)c2cc3c(OC)cccc3[nH]2)cc1 was read as HCV inhibitor -15.9%, Lassa entry inh inconclusive, FMDV antiviral -8.3%, HCMV antiviral -63.1* and Marburg entry inh inconclusive.
`COC(=O)CC=C1c2ccccc2[C@@H](OC)[C@@H]1C` gave Lassa entry inh inconclusive and Marburg entry inh 16.2%[14.2 µM].
CN(c1ccccc1)S(=O)(=O)c1ccc(NC(=O)c2ccc(-c3ccccc3)cc2)cc1 was read as Lassa entry inh -8.3%[14.3 µM], FMDV antiviral inconclusive, HCMV antiviral -95.9* and Marburg entry inh -19.8%.
CCOc1ccccc1NC(=O)CN1C(=O)CC(c2ccco2)Sc2ccccc21 (stereo not drawn) was read as FMDV antiviral -18.9%, HCMV antiviral -87.0* and Marburg entry inh inconclusive.
For Cc1ccc(OCCN2CCN(c3nc(NCc4ccco4)c4ccccc4n3)CC2)cc1 the results were HCV inhibitor 11.2µM*, Lassa entry inh inconclusive, FMDV antiviral -10.1%, HCMV antiviral -22.3 and Marburg entry inh inconclusive.
For CC1CCN(CCCNC(=O)C2CCCN(c3ncnc4c3nc3n4CCCCC3)C2)CC1 (stereo not drawn) the results were HCV inhibitor -8.0%, Lassa entry inh 17.6%[46.1 µM], FMDV antiviral 0.5%, HCMV antiviral -34.7 and Marburg entry inh 20.8%[46.1 µM].
For CCNCc1cc(Br)c(OCC(=O)Nc2ccccc2)c(OC)c1 the results were HCV inhibitor 10µM*, Lassa entry inh 14.5%, FMDV antiviral -19.0%, HCMV antiviral -16.4 and Marburg entry inh inconclusive.
Screening COC(=O)c1cccc(-c2ccc(C(c3c(C)[nH][nH]c3=O)c3c(C)[nH][nH]c3=O)o2)c1 returned HCV inhibitor -7.6%, Lassa entry inh -12.8%, FMDV antiviral inconclusive, HCMV antiviral -12.8 and Marburg entry inh -4.7%[46.1 µM].
`O=[N+]([O-])c1cccc(NNS(=O)(=O)c2ccccc2F)c1` gave HCV inhibitor 8.7%, Lassa entry inh inconclusive, FMDV antiviral -0.1%, HCMV antiviral -7.6 and Marburg entry inh 8.91µM*.

High-throughput results as filed in PubChem BioAssay.
